Reference: PubChem BioAssay AID2685 (National Center for Advancing Translational Sciences (NCATS), 2010)
Hit rate of the full screen: of about 320,000 compounds, about 2,100 (0.66%) were called active. Not shown: some 53% with an inconclusive outcome. The call rests on the fitted dose curve; in most records, active means well fitted inhibition curve with a large enough effect in the signal ratio, with a control signal flat (not every such curve was filed as active); inconclusive means small, poorly fitted or top-dose-only effect, or effect the other way, or a change in a side signal; inactive means flat fitted curve, though single readings scatter; the % refers to the signal ratio. For the sample, actives were picked, then their nearest neighbours and some compounds at random.

assay: qHTS Assay for Lipid Storage Modulators in Drosophila S3 Cells; settings: BODIPY lipid droplet fluorescence, 18-24 h, cells fed with added oleic acid; cell number change: measured here: cell count max response; series mostly up to 46.1 µM;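 on cell number change: cells counted by Cell Tracker Red CMTPX staining in the red channel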
Outline: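 Drosophila S3 cells got compounds at several concentrations plus oleic acid (400 uM solution). Laser-scanning cytometry with 488 nm excitation read lipid droplets at 500-530 nm and cells at 575-640 nm. Percent activity was relative to 20 uM Triacsin C.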
Potency means the concentration at half of the fitted maximal effect.

SMILES | Potency | cell number change
O=C(Nc1nccs1)c1ccc(-c2ccc(F)c(Cl)c2)o1 | 10.3 µM (active) | -11.8%
CCNC(=O)CN(CCc1ccccc1)S(C)(=O)=O | inactive | -1.75%
CCOC(=O)c1cnc(NCc2ccccc2)nc1C | inactive | -8.98%
COC(=O)[C@H](CC(C)C)NC(=O)CCc1nnc(COc2ccccc2)o1 | 18.4 µM (active) | -24.9%
O=C(O)C1CC(=O)N(C2CCCCC2)C1c1ccccc1 (stereo not drawn) | inactive | -5.69%
CCOc1ccc(S(=O)(=O)N2CCC(C(=O)N3CCN(c4ccccc4)CC3)CC2)cc1 | inactive | -5.41%
COc1cccc2cc(C(=O)Oc3ccccc3)c(=O)oc12 | inactive | -11.3%
Cc1cc(C)nc(CCNC(=O)C2CCC(=O)N(Cc3ccccc3F)C2)n1 (stereo not drawn) | inactive | 14.5%
O=C(NCC1CCCCC1)c1ccccc1[N+](=O)[O-] | inactive | 5.77%
Oc1ccc(C[C@@H]2CNCCN2CCc2cccc3ccccc23)cc1 | inactive | -30.1%
O=C(O)c1ccc(N=Nc2c(O)[nH]c3ccc(Br)cc23)cc1 | inactive | 13.1%
CN(Cc1c(C(=O)N/N=C/c2ccc(O)cc2)nnn1-c1nonc1N)c1ccccc1 | inactive | -9.24%
COc1ccc(/C=C2\CCc3ccccc3C2=O)cc1O | inactive | -1.8%
CNc1ccccc1C(C)(C)c1cc(-c2cccc(Br)c2)no1 | 1.46 µM (active) | -5.11%
O=C(CN(C(=O)c1csnn1)c1ccc(Cl)cc1)NCc1ccc2c(c1)OCO2 | inactive | 3.81%
CN1CCN(C(=O)/C=C/c2ccc([N+](=O)[O-])o2)CC1 | 32.6 µM (active) | -21.6%
Cc1cccc(NC(=O)C2CCCN2C(=O)Oc2ccccc2)c1 (stereo not drawn) | inactive | -1.72%
Cc1ccc(-n2c(SCc3cn4ccsc4n3)nc3ccccc3c2=O)cc1 | inactive | -7.5%
CN(C)C(=O)N1CCN(C(=O)N2CCOCC2)CC1 | inactive | 3.54%

SMILES | Potency | cell number change
CC(C)(C)NC(=O)COC(=O)c1ccc2c(c1)C(=O)N(Cc1ccco1)C2=O | inactive | -13.3%
O=C(NCCCN1CCOCC1)c1ccccc1 | 20.6 µM (active) | -23.2%
COc1ccc(NC(=O)N2CCN(c3nc4ccccc4n3C(C)C)CC2)cc1 | 14.6 µM (active) | -28.6%
Cc1cc(=O)oc(C)c1C(=O)Nc1ccc(Cl)cn1 | inactive | 1.04%
CCN(CC)c1ccc(/C=C2\CCC(/C=C(\C#N)C(=O)Nc3ccccc3F)=C2N2CCOCC2)cc1 | 0.58 µM (active) | 1.95%
COc1ccc(N2CCCC2)c(NC(=O)c2ccc(Br)o2)c1 | inactive | 13.9%
CN(CC(=O)O)S(=O)(=O)c1ccc(F)cc1 | inactive | 12.3%
Cc1cc(NC(=O)C(C)SCC(=O)Nc2nc3c(F)cc(F)cc3s2)no1 (stereo not drawn) | inactive | -16.6%
O=c1[nH]c(C2CCCN(S(=O)(=O)c3cccc(F)c3)C2)nc2c1nnn2Cc1ccccc1 (stereo not drawn) | inactive | 10.8%
CCN(CC)S(=O)(=O)c1cccc(C(=O)NC2=NCCS2)c1 | inactive | -2.91%
Cc1ccccc1NS(=O)(=O)c1ccc(NS(=O)(=O)c2cccs2)cc1 | inactive | 22.7%
COc1ccc(-c2csc3ncn(-c4ccccc4)c(=O)c23)cc1OC | inactive | -7.4%
Cc1ccc(N(CC(O)CN2CCCCC2)S(=O)(=O)c2ccccc2)cc1 (stereo not drawn) | inactive | -15.7%
CCc1nnc(NC(=O)C2CC(=O)N(C3CCCC3)C2)s1 (stereo not drawn) | inactive | 8.4%
CC(=O)c1ccc(NC(=O)CCNS(=O)(=O)c2cccc3nonc23)cc1 | 23.1 µM (active) | 
CC(=O)Nc1ccc(S(=O)(=O)NC2=C(N3CCN(c4ccc(F)cc4)CC3)C(=O)c3ccccc3C2=O)cc1 | inactive | 3.49%
O=C(C1CC1)N1CCN(c2ccc(O)cc2)CC1 | inactive | 22.2%
Cc1ccc(C(=O)C2=C(O)C(=O)N(Cc3cccnc3)C2c2ccc(Cl)cc2)o1 (stereo not drawn) | inactive | 10.8%
CC1(C)CC(C(CC(=O)Nc2nccs2)c2ccccc2)CCO1 (stereo not drawn) | inactive | -3.73%

SMILES | Potency | cell number change
CCn1c(C)[n+](CC)c2ccc(S(=O)(=O)N(C)C)cc21 | inactive | 4.86%
O=C(O)c1cccnc1NC1CCCC1 | 20.6 µM (active) | -16%
CCCOc1ccc(C(C)=O)cc1CC(C(=O)OCC)C(=O)OCC | inactive | 1.14%
COc1ccccc1NC(=O)N1CCCC(CNC(=O)c2ccccc2Cl)C1 (stereo not drawn) | inactive | 21.5%
CCOC(=O)N1CCN(C2=C(NS(=O)(=O)c3ccc(C)cc3)C(=O)c3ccccc3C2=O)CC1 | inactive | -13.9%
CCOc1ccc(C(C)=O)cc1CSC(=N)N | inactive | 0.606%
CCOc1ccc(S(=O)(=O)N2CCCC(C(=O)N3CCOCC3)C2)cc1Cl (stereo not drawn) | inactive | 16.4%
COc1cc(NC(=O)c2cccnc2)c(OC)cc1NC(=O)c1ccc(Br)cc1 | inactive | 15.3%
CC(C)OCCCNc1nc(-c2ccccc2)nc2ccccc12 | inactive | -18%
O=C(NCC1CCN(C(=O)c2ccc([N+](=O)[O-])cc2)CC1)C(=O)Nc1ccccc1 | inactive | -0.701%
COc1cccc(NS(=O)(=O)c2ccc(-n3cccn3)cc2)c1 | 0.0517 µM (active) | -7.08%
CN(c1ccc(C(=O)N2CCCCCC2)cc1)S(=O)(=O)c1ccccc1 | 5.17 µM (active) | -9.4%
Cc1cc(Cn2nc(-c3ccccc3)cc2C(=O)NCC2CC2)on1 | inactive | -12.8%
Cc1cc(C)c(S(=O)(=O)Nc2ccccc2C(=O)N2CCOCC2)c(C)c1 | 25.9 µM (active) | -34.8%
CC12CN(S(=O)(=O)c3ccccc3)CC(C)(CN(S(=O)(=O)c3ccccc3)C1)C2 | inactive | 1.2%
O=C(Cc1ccccc1)NNS(=O)(=O)c1ccc([N+](=O)[O-])cc1 | 1.46 µM (active) | 0.088%
O=C(CCC(=O)c1ccccc1)NCCc1c[nH]c2ccccc12 | inactive | -0.682%
COc1ccc(-c2cc(C(=O)NN)[nH]n2)cc1OC | inactive | 0.0556%
Cn1c(SCC(=O)Nc2ccccc2F)nnc1-c1cccs1 | inactive | 14.3%
